Measurements as given in PubChem BioAssay (EPA / NIEHS).
The source made the active and inactive calls. The calls were made as follows: active = hit-call score of the fitted dose curve at least 0.9, where 1 is the maximum; inactive = score below 0.9.

How the values were obtained:
Details in all cases: mRNA level, 48 h; actives raise or lower the signal
[1] = read-out: Broad substrate specificity ATP-binding cassette transporter ABCG2 (Homo sapiens) (UniProt Q9UNQ0); assay: LTEA_HepaRG_ABCG2: Life Technologies and Expression Analysis (LTEA) Assay for ABC Transporter (ABCG2) using HepaRG (AID 2283465)
Procedure, shortened: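 Read-out is ABCG2 mRNA induction or loss quantified by qRT-PCR after 48 h chemical treatment of human HepaRG cells, normalized to three housekeeping genes. Concentrations reached 100 uM top in half-log steps; fitting was bidirectional against 0.5% DMSO.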

[2] = read-out: ATP-citrate lyase (ACLY), ACLY (gene 47); assay: LTEA_HepaRG_ACLY: Life Technologies and Expression Analysis (LTEA) Assay for ATP-citrate lyase (ACLY) using HepaRG (AID 2283466)
Procedure, shortened: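 HepaRG, 48 h exposure, 8-pt half-log dilutions (top 100 uM), 0.5% DMSO. Readout: ACLY mRNA, TaqMan qRT-PCR, housekeeping-normalized (ACTB/GAPDH/POLR2A). Bidirectional curve fit vs DMSO.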

[3] = read-out: Peroxisomal acyl-coenzyme A oxidase 1 (ACOX1) gene, ACOX1 (gene 51); assay: LTEA_HepaRG_ACOX1: Life Technologies and Expression Analysis (LTEA) Assay for Peroxisomal acyl-coenzyme A oxidase 1 (ACOX1) gene using HepaRG (AID 2283467)
Procedure, shortened: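 Measured by qRT-PCR against three housekeeping genes: ACOX1 transcript change in human HepaRG cells after 48 h dosing. Concentrations ran up to 100 uM in half-log steps. Curves were fitted bidirectionally relative to 0.5% DMSO.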

[4] = read-out: Alkaline Phosphatase, Placental (ALPP) gene, ALPP (gene 250); assay: LTEA_HepaRG_ALPP: Life Technologies and Expression Analysis (LTEA) Assay for Alkaline Phosphatase, Placental (ALPP) gene using HepaRG (AID 2283468)
Procedure, shortened: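 Expression of ALPP was quantified by qRT-PCR against three housekeeping genes in human HepaRG cultures treated for 48 h with an eight-point concentration series up to 100 uM. Activity in either direction was fitted relative to 0.5% DMSO.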

[5] = read-out: Bcl-2 (BAD) gene, BAD (gene 572); assay: LTEA_HepaRG_BAD: Life Technologies and Expression Analysis (LTEA) Assay for Bcl-2 (BAD) gene using HepaRG (AID 2283469)
Procedure, shortened: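 BAD transcript change, measured by qRT-PCR against three housekeeping genes and fitted in both directions relative to 0.5% DMSO, after 48 h chemical treatment of human HepaRG liver cells at concentrations up to 100 uM.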

[6] = read-out: Bcl-2 (BAX) gene, BAX (gene 581); assay: LTEA_HepaRG_BAX: Life Technologies and Expression Analysis (LTEA) Assay for Bcl-2 (BAX) gene using HepaRG (AID 2283470)
Procedure, shortened: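 Differentiated HepaRG cells exposed 48 h in serum-free induction medium, eight half-log concentrations from 100 uM, in duplicate, 0.5% DMSO vehicle. BAX mRNA by TaqMan qRT-PCR, normalised to ACTB, GAPDH and POLR2A.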

[7] = read-out: adenosine kinase (ADK) gene, ADK (gene 132); assay: LTEA_HepaRG_ADK: Life Technologies and Expression Analysis (LTEA) Assay for adenosine kinase (ADK) gene using HepaRG (AID 2283471)
Procedure, shortened: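 Differentiated HepaRG cells dosed 48 h in serum-free induction medium, 0.5% DMSO vehicle, eight half-log concentrations from 100 uM, in duplicate. ADK mRNA by TaqMan qRT-PCR normalised to ACTB, GAPDH, POLR2A; bidirectional fit versus DMSO.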

[8] = read-out: Alpha-fetoprotein (AFP) gene, AFP (gene 174); assay: LTEA_HepaRG_AFP: Life Technologies and Expression Analysis (LTEA) Assay for Alpha-fetoprotein (AFP) gene using HepaRG (AID 2283472)
Procedure, shortened: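 Differentiated human HepaRG cells exposed 48 h in serum-free induction medium, 8-point half-log series from 100 uM in 0.5% DMSO, duplicate. AFP mRNA by qRT-PCR, normalized to ACTB, GAPDH, POLR2A; bidirectional fit vs DMSO.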

[9] = read-out: BCL2L11 (gene 10018); assay: LTEA_HepaRG_BCL2L11: Life Technologies and Expression Analysis (LTEA) Assay for Bcl-2 (BCL2L11) gene using HepaRG (AID 2283473)
Procedure, shortened: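 Cells were plated, cultured 48 h, switched to serum-free induction medium, then dosed in duplicate for 48 h at eight half-log concentrations up to 100 uM. Lysates underwent RNA isolation and TaqMan qRT-PCR; gain or loss versus DMSO was fitted.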

[10] = read-out: Apolipoprotein A-V (APOA5) gene, APOA5 (gene 116519); assay: LTEA_HepaRG_APOA5: Life Technologies and Expression Analysis (LTEA) Assay for Apolipoprotein A-V (APOA5) gene using HepaRG (AID 2283474)
Procedure, shortened: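 Human liver HepaRG cells are treated 48 h with test chemicals (100 uM top, half-log dilutions, 0.5% DMSO). APOA5 mRNA induction or loss is measured by qRT-PCR relative to vehicle.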

Measured: AC50

Sequence of Broad substrate specificity ATP-binding cassette transporter ABCG2 (Homo sapiens) (Q9UNQ0 whole entry, looked up): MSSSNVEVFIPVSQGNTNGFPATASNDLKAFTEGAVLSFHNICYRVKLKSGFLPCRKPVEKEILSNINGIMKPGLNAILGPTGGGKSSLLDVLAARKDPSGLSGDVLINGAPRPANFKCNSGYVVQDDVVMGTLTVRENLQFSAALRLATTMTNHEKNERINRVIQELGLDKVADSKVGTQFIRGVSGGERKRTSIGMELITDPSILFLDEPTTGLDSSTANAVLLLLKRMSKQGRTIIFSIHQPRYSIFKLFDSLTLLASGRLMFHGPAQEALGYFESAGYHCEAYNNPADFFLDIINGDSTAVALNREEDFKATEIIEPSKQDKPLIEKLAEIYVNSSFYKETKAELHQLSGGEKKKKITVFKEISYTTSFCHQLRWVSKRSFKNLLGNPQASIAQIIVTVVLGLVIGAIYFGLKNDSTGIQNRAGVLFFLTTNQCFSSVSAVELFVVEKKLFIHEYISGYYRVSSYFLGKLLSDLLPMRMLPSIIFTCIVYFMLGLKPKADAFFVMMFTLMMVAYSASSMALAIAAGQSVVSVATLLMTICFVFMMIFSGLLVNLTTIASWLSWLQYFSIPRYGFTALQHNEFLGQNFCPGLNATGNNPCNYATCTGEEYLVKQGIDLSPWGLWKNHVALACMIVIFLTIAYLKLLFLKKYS

CCCCCCCCCCCO
inactive: all assays above

CCCCCCCCOc1ccc(C(=O)c2ccccc2)c(O)c1
inactive: all assays above

O=C(OCCCCCCOC(=O)c1ccccc1)c1ccccc1
inactive: all assays above

O=C1CCC(C2CCCCC2)CC1
inactive: all assays above

NC(=O)c1nc(-c2cccc(-c3cc(F)ccc3OCC(F)(F)C(F)(F)F)c2)n[nH]1
active: [1] 15.8 µM | [3] 81.4 µM | [4] 3.42 µM | [7] 92.8 µM | [9] 74.2 µM
inactive: all other assays above

Cc1ccc(C(C)C)cc1
inactive: all assays above

Cc1c2ccccc2c(C)c2c1ccc1ccccc12
inactive: [2] | [5] | [7]
active: [1] 12.8 µM | [3] 27.7 µM | [4] 39.7 µM | [6] 63.1 µM | [8] 51.5 µM | [9] 29.6 µM | [10] 50 µM

CC1(C)NC(=O)N(c2ccc([N+](=O)[O-])c(C(F)(F)F)c2)C1=O
inactive: [5] | [6] | [7] | [9]
active: [1] 29.3 µM | [2] 76.5 µM | [3] 63.7 µM | [4] 50 µM | [8] 80.5 µM | [10] 67.9 µM

CCO[Si](CCCNC(N)=O)(OCC)OCC
inactive: all assays above

CC(C)(C)c1csc(-c2cc3cc(OCc4ccccc4CC(=O)O)ccc3o2)n1
inactive: [5] | [6]
active: [1] 15.8 µM | [2] 87.4 µM | [3] 72.1 µM | [4] 24.4 µM | [7] 73.1 µM | [8] 23.9 µM | [9] 18.8 µM | [10] 20 µM

CN1C(=O)CC[C@H]1c1cccnc1
inactive: all assays above

Cc1ccc2oc(CN(Cc3ccccc3)C(=O)Nc3c(F)cc(F)cc3F)c(-c3ccc(Cl)cc3)c2c1
active: [1] 17.6 µM | [8] 32 µM | [10] 44.2 µM
inactive: all other assays above

CC(O)CC(C)(C)O (stereo not given)
inactive: all assays above

C[C@]12CC[C@@H]3c4ccc(O)cc4CC[C@H]3[C@@H]1CCC2=O
active: [1] 16.7 µM | [8] 26.6 µM
inactive: all other assays above

CCCCCCCCCCCC[N+](C)(C)C
active: [1] 67.5 µM | [2] 83.3 µM | [3] 77.8 µM | [4] 66.1 µM | [6] 84.6 µM | [9] 90.3 µM | [10] 79.4 µM
inactive: [5] | [7] | [8]

CC(C)(C)c1cc(/C=C2\SC(N)=NC2=O)cc(C(C)(C)C)c1O
active: [2] 82 µM | [3] 26.1 µM | [7] 23.5 µM | [9] 96.8 µM
inactive: all other assays above

Cc1cc(F)ccc1-c1cc(N2CC[C@@H](O)[C@H]2CO)ncc1N(C)C(=O)C(C)(C)c1cc(C(F)(F)F)cc(C(F)(F)F)c1
inactive: [2] | [7]
active: [1] 16.7 µM | [3] 8.09 µM | [4] 16.5 µM | [5] 72.1 µM | [6] 74.8 µM | [8] 18 µM | [9] 52.7 µM | [10] 12.9 µM
